According to PMC13541613, “GHT-SELEX demonstrates unexpectedly high intrinsic sequence specificity and complex DNA binding of many human transcription factors”:

What was measured:
Assay in all cases: HT-SELEX; 20 mM HEPES pH 7, 140 mM KCl, 5 mM NaCl, 1 mM K2HPO4, 2 mM MgSO4, 100 uM EGTA, ZnSO4, 0.1% Tween20; room temperature, 1 h; high values mean tight binding
Conditions in all cases: protein: ivt; tags: eGFP (N-terminal); dsDNA, one strand shown
ZNF721 full-length = ZNF721 full-length (Homo sapiens, UniProt Q8TF20-2 1-923)
ZNF721 full-length, sequence (Q8TF20 other isoform, or with tags, fused parts or gaps): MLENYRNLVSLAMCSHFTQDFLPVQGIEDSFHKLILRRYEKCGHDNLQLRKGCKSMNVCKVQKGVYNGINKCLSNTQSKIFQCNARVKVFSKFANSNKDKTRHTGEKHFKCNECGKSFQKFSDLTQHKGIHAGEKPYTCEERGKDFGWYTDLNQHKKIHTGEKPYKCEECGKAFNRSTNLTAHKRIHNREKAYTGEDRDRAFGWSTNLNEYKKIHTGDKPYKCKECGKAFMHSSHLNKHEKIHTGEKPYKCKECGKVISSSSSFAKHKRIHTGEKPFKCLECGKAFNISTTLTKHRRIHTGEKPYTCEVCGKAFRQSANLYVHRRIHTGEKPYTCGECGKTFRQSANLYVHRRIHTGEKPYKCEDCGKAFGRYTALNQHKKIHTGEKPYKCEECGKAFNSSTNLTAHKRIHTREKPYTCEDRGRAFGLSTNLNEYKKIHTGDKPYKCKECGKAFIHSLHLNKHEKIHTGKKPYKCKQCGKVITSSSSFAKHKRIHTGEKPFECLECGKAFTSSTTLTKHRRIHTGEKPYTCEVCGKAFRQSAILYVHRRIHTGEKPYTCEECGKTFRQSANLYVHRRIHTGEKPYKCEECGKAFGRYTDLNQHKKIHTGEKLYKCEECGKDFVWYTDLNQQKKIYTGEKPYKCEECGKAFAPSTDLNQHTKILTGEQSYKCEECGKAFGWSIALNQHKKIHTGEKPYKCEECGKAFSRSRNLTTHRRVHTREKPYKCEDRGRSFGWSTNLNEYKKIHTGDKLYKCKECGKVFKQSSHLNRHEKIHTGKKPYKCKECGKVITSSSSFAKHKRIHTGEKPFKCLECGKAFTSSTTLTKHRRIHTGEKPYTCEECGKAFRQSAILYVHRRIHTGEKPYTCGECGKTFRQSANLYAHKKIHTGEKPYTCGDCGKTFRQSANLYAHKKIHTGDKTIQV
How it was run: (§1)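 The binding signal is a relative k-mer count in selected reads, and higher values mean tighter binding. To obtain these reads, bead-bound tagged transcription factor (full-length or DNA-binding-domain fragment, produced in HEK293 lysate or cell-free extract) was mixed with a randomized 40-base DNA library for 1 h at room temperature in low-stringency HEPES/KCl buffer with Tween20. Bound DNA was recovered by washing and heat elution, PCR-amplified through successive cycles and sequenced on Illumina (~3 million 60 bp reads per sample).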

ZNF721 DBD1 = ZNF721 DBD1 (Homo sapiens, UniProt Q8TF20-2 29-461)
ZNF721 DBD1, sequence (Q8TF20 17-449): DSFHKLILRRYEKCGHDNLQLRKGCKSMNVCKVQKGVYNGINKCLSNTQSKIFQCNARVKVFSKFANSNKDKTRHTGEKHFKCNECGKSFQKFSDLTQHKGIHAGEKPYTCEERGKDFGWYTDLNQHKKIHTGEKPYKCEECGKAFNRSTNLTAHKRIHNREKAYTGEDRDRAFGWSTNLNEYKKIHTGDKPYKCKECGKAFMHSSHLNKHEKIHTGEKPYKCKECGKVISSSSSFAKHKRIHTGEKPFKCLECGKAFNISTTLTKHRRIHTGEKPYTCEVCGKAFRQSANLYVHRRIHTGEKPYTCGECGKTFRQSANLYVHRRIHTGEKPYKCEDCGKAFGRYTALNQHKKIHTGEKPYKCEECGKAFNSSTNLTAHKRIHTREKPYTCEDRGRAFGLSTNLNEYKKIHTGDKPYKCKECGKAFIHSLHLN
How it was run: as §1

ZNF721 DBD2 = ZNF721 DBD2 (Homo sapiens, UniProt Q8TF20-2 395-923)
ZNF721 DBD2, sequence (Q8TF20 383-911): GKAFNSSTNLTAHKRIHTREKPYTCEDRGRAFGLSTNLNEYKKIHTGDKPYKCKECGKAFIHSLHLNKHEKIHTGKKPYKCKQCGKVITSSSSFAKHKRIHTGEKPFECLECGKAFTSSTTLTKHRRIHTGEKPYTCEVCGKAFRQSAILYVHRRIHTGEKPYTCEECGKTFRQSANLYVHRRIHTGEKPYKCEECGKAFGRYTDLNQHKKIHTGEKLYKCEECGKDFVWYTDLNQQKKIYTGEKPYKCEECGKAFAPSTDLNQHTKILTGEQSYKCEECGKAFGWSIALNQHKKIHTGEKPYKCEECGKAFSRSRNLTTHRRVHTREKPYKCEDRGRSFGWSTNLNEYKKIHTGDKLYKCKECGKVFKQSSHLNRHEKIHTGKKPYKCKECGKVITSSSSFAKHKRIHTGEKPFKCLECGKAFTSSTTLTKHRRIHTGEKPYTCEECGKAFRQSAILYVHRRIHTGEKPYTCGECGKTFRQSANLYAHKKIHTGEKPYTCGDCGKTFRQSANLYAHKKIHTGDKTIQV
How it was run: as §1

Sequence	binding signal (ZNF721 full-length)	binding signal (ZNF721 DBD1)	binding signal (ZNF721 DBD2)
CCCCTACCCC	0.199 relative 10-mer count	0.00954 relative 10-mer count	0.00384 relative 10-mer count
CCACCCCTAC	0.112 relative 10-mer count	0.00449 relative 10-mer count	0.0036 relative 10-mer count
ACCACCCTCC	0.124 relative 10-mer count	0.00523 relative 10-mer count	0.00324 relative 10-mer count
CACCACCCCC	0.276 relative 10-mer count	0.0117 relative 10-mer count	0.0024 relative 10-mer count
ACAGCGTACC	0.193 relative 10-mer count	0.00115 relative 10-mer count	0.259 relative 10-mer count
TGTGTATGAA	0.169 relative 10-mer count	0.203 relative 10-mer count	0.00228 relative 10-mer count
CACCACCACC	0.19 relative 10-mer count	0.0072 relative 10-mer count	0.0109 relative 10-mer count
CCACCCCCGC	0.203 relative 10-mer count	0.0072 relative 10-mer count	0.00264 relative 10-mer count
CCCACCCCTA	0.119 relative 10-mer count	0.00431 relative 10-mer count	0.00324 relative 10-mer count
CCCCTCCCGC	0.137 relative 10-mer count	0.00665 relative 10-mer count	0.00635 relative 10-mer count
CACCCCATCC	0.11 relative 10-mer count	0.00372 relative 10-mer count	0.00575 relative 10-mer count
CGCCCGCCCC	0.126 relative 10-mer count	0.00408 relative 10-mer count	0.00144 relative 10-mer count
AGCAGCATAC	0.146 relative 10-mer count	0.00179 relative 10-mer count	0.164 relative 10-mer count
CAGCCCCCCC	0.103 relative 10-mer count	0.00284 relative 10-mer count	0.0267 relative 10-mer count
CCCCTCGCCC	0.161 relative 10-mer count	0.00665 relative 10-mer count	0.00372 relative 10-mer count
CCCCCCGCCC	0.28 relative 10-mer count	0.0116 relative 10-mer count	0.00336 relative 10-mer count
CTTTTTTTTA	0.14 relative 10-mer count	0.0207 relative 10-mer count	0.0588 relative 10-mer count
ACCCCACACC	0.14 relative 10-mer count	0.00436 relative 10-mer count	0.00276 relative 10-mer count
CTACCCCCCC	0.105 relative 10-mer count	0.00427 relative 10-mer count	0.00312 relative 10-mer count
CACCCCACCC	0.31 relative 10-mer count	0.012 relative 10-mer count	0.0036 relative 10-mer count

Sequence	binding signal (ZNF721 full-length)	binding signal (ZNF721 DBD1)	binding signal (ZNF721 DBD2)
CCCACCACCA	0.199 relative 10-mer count	0.00784 relative 10-mer count	0.00599 relative 10-mer count
CCTCCCCCCG	0.143 relative 10-mer count	0.00541 relative 10-mer count	0.00348 relative 10-mer count
CACCTCCCCA	0.115 relative 10-mer count	0.00505 relative 10-mer count	0.00348 relative 10-mer count
ACGCCCACCC	0.129 relative 10-mer count	0.00486 relative 10-mer count	0.00587 relative 10-mer count
CATCCCCCCC	0.123 relative 10-mer count	0.00463 relative 10-mer count	0.00635 relative 10-mer count
TCCCCCCCCA	0.116 relative 10-mer count	0.005 relative 10-mer count	0.00264 relative 10-mer count
CACACCCCCC	0.146 relative 10-mer count	0.00514 relative 10-mer count	0.0018 relative 10-mer count
ACAAAAAAAA	0.179 relative 10-mer count	0.0167 relative 10-mer count	0.0899 relative 10-mer count
CCAACCCCCA	0.13 relative 10-mer count	0.00486 relative 10-mer count	0.00168 relative 10-mer count
CCCCCAACCA	0.118 relative 10-mer count	0.00477 relative 10-mer count	0.00503 relative 10-mer count
CCCCCGCCCA	0.167 relative 10-mer count	0.00638 relative 10-mer count	0.00192 relative 10-mer count
CACGCCCCCC	0.123 relative 10-mer count	0.00454 relative 10-mer count	0.00635 relative 10-mer count
CCCCGACCAC	0.111 relative 10-mer count	0.00422 relative 10-mer count	0.00395 relative 10-mer count
CCCTCCTCCC	0.179 relative 10-mer count	0.00927 relative 10-mer count	0.00479 relative 10-mer count
ACCACCCCCC	0.211 relative 10-mer count	0.00771 relative 10-mer count	0.00288 relative 10-mer count
CACAAAAAAG	0.102 relative 10-mer count	0.00853 relative 10-mer count	0.0405 relative 10-mer count
CCGTCCCCCC	0.15 relative 10-mer count	0.00693 relative 10-mer count	0.00192 relative 10-mer count
AGGGGGGCGG	0.108 relative 10-mer count	0.00417 relative 10-mer count	0.0012 relative 10-mer count
CCAACCCCCC	0.169 relative 10-mer count	0.0056 relative 10-mer count	0.00144 relative 10-mer count
CCACGCCCCA	0.109 relative 10-mer count	0.00422 relative 10-mer count	0.0024 relative 10-mer count

Sequence	binding signal (ZNF721 full-length)	binding signal (ZNF721 DBD1)	binding signal (ZNF721 DBD2)
CCGCCCCCTC	0.128 relative 10-mer count	0.00573 relative 10-mer count	0.00324 relative 10-mer count
CCCACCACGC	0.108 relative 10-mer count	0.00408 relative 10-mer count	0.00539 relative 10-mer count
CATCCCCACC	0.126 relative 10-mer count	0.0072 relative 10-mer count	0.0188 relative 10-mer count
CCCACCGACC	0.127 relative 10-mer count	0.00394 relative 10-mer count	0.00455 relative 10-mer count
CCCCCCGCCG	0.104 relative 10-mer count	0.00303 relative 10-mer count	0.0024 relative 10-mer count
CAGCCCACCC	0.151 relative 10-mer count	0.00431 relative 10-mer count	0.0841 relative 10-mer count
AAAAAAGCTG	0.303 relative 10-mer count	0.137 relative 10-mer count	0.00707 relative 10-mer count
CCCCACCCAA	0.134 relative 10-mer count	0.00431 relative 10-mer count	0.00491 relative 10-mer count
CCCACGACCC	0.107 relative 10-mer count	0.00564 relative 10-mer count	0.0018 relative 10-mer count
ACCCTCCACC	0.127 relative 10-mer count	0.00482 relative 10-mer count	0.00707 relative 10-mer count
ACCAAAAAAA	0.128 relative 10-mer count	0.00904 relative 10-mer count	0.0723 relative 10-mer count
CCCACCATCC	0.152 relative 10-mer count	0.00647 relative 10-mer count	0.00527 relative 10-mer count
CCTCCACCAC	0.116 relative 10-mer count	0.00564 relative 10-mer count	0.00923 relative 10-mer count
CCTACCACCC	0.111 relative 10-mer count	0.00619 relative 10-mer count	0.0101 relative 10-mer count
AAAAAGCTAT	0.425 relative 10-mer count	0.225 relative 10-mer count	0.00192 relative 10-mer count
CCCACCCCCC	0.427 relative 10-mer count	0.0183 relative 10-mer count	0.00384 relative 10-mer count
AAAAAAAAGC	0.653 relative 10-mer count	0.113 relative 10-mer count	0.125 relative 10-mer count
GCTTTTTTCC	0.267 relative 10-mer count	0.0895 relative 10-mer count	0.0308 relative 10-mer count
CGCCCCCCAC	0.156 relative 10-mer count	0.00679 relative 10-mer count	0.00407 relative 10-mer count
ACCCTCCCAC	0.119 relative 10-mer count	0.00734 relative 10-mer count	0.00587 relative 10-mer count
